Source: PubChem BioAssay (NCI)
About 79,000 compounds went through this panel and 15% of them were active in at least one assay; those are over-represented in the sample as a whole. Unmarked numbers belong to inactive results. Active and inactive are the calls of the source. Rule as the data show it: active = growth inhibition above about 70%; inactive = the rest.

What was measured:
[1] = NCI Yeast Anticancer Drug Screen. Data for the rad52 strain (AID 147);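 also: 0% = growth of vehicle-treated control cultures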; details: S. cerevisiae rad52 mutant growth inhibition, active compounds read high
How it was run: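 DNA repair-defective yeast; compound exposure; growth scored against vehicle controls.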

[2] = NCI Yeast Anticancer Drug Screen. Data for the rad50EPP+ strain (AID 151);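 also: 0% = growth of vehicle-treated control cultures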; details: S. cerevisiae rad50 mutant strain, active compounds read high
How it was run: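 rad50EPP+ yeast treated with test compounds. Readout: growth vs vehicle control.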

[3] = NCI Yeast Anticancer Drug Screen. Data for the mgt1 strain (AID 153); details: S. cerevisiae mgt1 mutant growth inhibition, active compounds read high
How it was run: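 Growth inhibition relative to vehicle controls was scored for the mgt1 yeast strain after compound exposure.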

[4] = NCI Yeast Anticancer Drug Screen. Data for the rad50 strain (AID 155);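 also: 0% = growth of vehicle-only cultures of the same strain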; details: S. cerevisiae rad50 strain growth inhibition, active compounds read high
How it was run: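 DNA repair mutant yeast, compound exposure, growth read-out; inhibition is taken relative to vehicle.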

[5] = NCI Yeast Anticancer Drug Screen. Data for the mec2-1 strain (AID 157); details: S. cerevisiae mec2-1 strain, active compounds read high
How it was run: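 Growth inhibition is read against vehicle-treated controls after compound exposure of the mec2-1 yeast strain, which is defective in DNA damage repair or cell cycle control.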

[6] = NCI Yeast Anticancer Drug Screen. Data for the rad14 strain (AID 159);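 also: 0% = growth of vehicle-treated control cultures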; details: S. cerevisiae rad14 strain growth inhibition, active compounds read high
How it was run: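 DNA repair-defective yeast, compound-exposed; % growth inhibition derived by comparison with vehicle-treated controls.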

[7] = NCI Yeast Anticancer Drug Screen. Data for the sgs1 mgt1 strain (AID 161);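 also: 0% = growth of cultures given vehicle only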; details: S. cerevisiae sgs1 mgt1 strain, active compounds read high
How it was run: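 Growth of a repair-deficient yeast mutant was monitored after compound treatment and expressed as inhibition relative to vehicle-treated cultures.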

[8] = NCI Yeast Anticancer Drug Screen. Data for the CLN2oe strain (AID 163);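 also: 0% = growth of vehicle-only control cultures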; details: S. cerevisiae CLN2oe strain, active compounds read high
How it was run: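 Compound-treated yeast; growth vs vehicle ctrl = % inhibition. Genetically altered strain (cell-cycle control).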

[9] = NCI Yeast Anticancer Drug Screen. Data for the cln2 rad14 strain (AID 165);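 also: 0% = growth equal to vehicle treated cultures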; details: S. cerevisiae cln2 rad14 strain, active compounds read high
How it was run: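 Growth inhibition, relative to vehicle-treated controls, is the read-out. The test organism is a yeast strain with defined genetic alterations, cln2 rad14.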

[10] = NCI Yeast Anticancer Drug Screen. Data for the bub3 strain (AID 167); details: S. cerevisiae bub3 mutant strain, active compounds read high
How it was run: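 In this screen, a yeast mutant lacking normal mitotic checkpoint function is challenged with compound. Relative growth versus vehicle gives the inhibition value.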

[11] = NCI Yeast Anticancer Drug Screen. Data for the wt2 strain (AID 169);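 also: 0% = growth of vehicle-treated yeast cultures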; details: S. cerevisiae wt2 strain growth inhibition, active compounds read high
How it was run: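 Compound exposure of yeast; growth compared with vehicle controls; inhibition reported.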

[12] = NCI Yeast Anticancer Drug Screen. Data for the mlh1 strain (AID 171);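 also: 0% = growth of vehicle-treated control cultures of the same strain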; details: S. cerevisiae mlh1 strain growth inhibition, active compounds read high
How it was run: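 Compounds are applied to a genetically altered yeast strain, and its growth is compared with that of vehicle-treated cultures to give percent inhibition.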

[13] = NCI Yeast Anticancer Drug Screen. Data for the sgs1 strain (AID 173);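 also: 0% = growth of vehicle-only control cultures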; details: S. cerevisiae sgs1 mutant, active compounds read high
How it was run: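 Compounds applied to genetically altered yeast; growth compared with vehicle-treated cultures to give % inhibition.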

[14] = NCI Yeast Anticancer Drug Screen. Data for the mlh1 rad18 strain (AID 175); details: S. cerevisiae mlh1 rad18 strain growth inhibition, active compounds read high
How it was run: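 Cells of a genetically altered yeast strain, deficient in DNA damage repair, were treated with compound. Their growth was then compared with that of vehicle-treated cultures to give inhibition.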

[15] = NCI Yeast Anticancer Drug Screen. Data for the rad18 strain (AID 177); details: S. cerevisiae rad18 mutant growth inhibition, active compounds read high
How it was run: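 Compounds are applied to a repair-deficient yeast strain, and growth is compared with that of vehicle-treated cultures to give percent inhibition.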

[16] = at 5.0 µM (retest, dose inferred, filed as 0.5)
[17] = at 50.0 µM (retest, dose inferred, filed as 5.0)

CCC#CCCCOC(=O)c1cc([N+](=O)[O-])cc([N+](=O)[O-])c1
growth inhibition ([1]; at 1.2 µM): -3% | growth inhibition ([1]; at 3.7 µM): -4% | growth inhibition ([1]; at 11.0 µM): 2% | growth inhibition ([1]; at 33.0 µM): 81% (active) | growth inhibition ([1]; at 100.0 µM): 98% (active) | growth inhibition ([2]; at 1.2 µM): 3% | growth inhibition ([2]; at 3.7 µM): 21% | growth inhibition ([2]; at 11.0 µM): 55% | growth inhibition ([2]; at 33.0 µM): 92% (active) | growth inhibition ([2]; at 100.0 µM): 98% (active) | growth inhibition ([3]; at 1.2 µM): -5% | growth inhibition ([3]; at 3.7 µM): -8% | growth inhibition ([3]; at 11.0 µM): -4% | growth inhibition ([3]; at 33.0 µM): 93% (active) | growth inhibition ([3]; at 100.0 µM): 99% (active) | growth inhibition ([4]; at 1.2 µM): -4% | growth inhibition ([4]; at 3.7 µM): -6% | growth inhibition [4, 16]: 6% | growth inhibition ([4]; at 11.0 µM): 0% | growth inhibition ([4]; at 33.0 µM): 87% (active) | growth inhibition [4, 17]: 97% (active) | growth inhibition ([4]; at 50.0 µM): 99.2% (active) | growth inhibition ([4]; at 100.0 µM): 98% (active) | growth inhibition ([5]; at 1.2 µM): -6% | growth inhibition ([5]; at 3.7 µM): -2% | growth inhibition [5, 16]: 7% | growth inhibition ([5]; at 11.0 µM): 2% | growth inhibition ([5]; at 33.0 µM): 83% (active) | growth inhibition [5, 17]: 99% (active) | growth inhibition ([5]; at 50.0 µM): 99.3% (active) | growth inhibition ([5]; at 100.0 µM): 99% (active) | growth inhibition ([6]; at 1.2 µM): -5% | growth inhibition ([6]; at 3.7 µM): -6% | growth inhibition ([6]; at 11.0 µM): 1% | growth inhibition ([6]; at 33.0 µM): 79% (active) | growth inhibition ([6]; at 100.0 µM): 99% (active) | growth inhibition [7, 16]: 10% | growth inhibition [7, 17]: 99% (active) | growth inhibition ([7]; at 50.0 µM): 99.6% (active) | growth inhibition ([8]; at 1.2 µM): -5% | growth inhibition ([8]; at 3.7 µM): -11% | growth inhibition ([8]; at 11.0 µM): -19% | growth inhibition ([8]; at 33.0 µM): 44% | growth inhibition ([8]; at 100.0 µM): 99% (active) | growth inhibition [9, 16]: -7% | growth inhibition [9, 17]: 94% (active) | growth inhibition ([9]; at 50.0 µM): 97.7% (active) | growth inhibition ([10]; at 1.2 µM): -10% | growth inhibition ([10]; at 3.7 µM): -7% | growth inhibition [10, 16]: 4% | growth inhibition ([10]; at 11.0 µM): -6% | growth inhibition ([10]; at 33.0 µM): 52% | growth inhibition [10, 17]: 97% (active) | growth inhibition ([10]; at 50.0 µM): 99.5% (active) | growth inhibition ([10]; at 100.0 µM): 98% (active) | growth inhibition ([11]; at 1.2 µM): -7% | growth inhibition ([11]; at 3.7 µM): -10% | growth inhibition ([11]; at 11.0 µM): 4% | growth inhibition ([11]; at 33.0 µM): 98% (active) | growth inhibition ([11]; at 100.0 µM): 99% (active) | growth inhibition ([12]; at 1.2 µM): -2% | growth inhibition ([12]; at 3.7 µM): 0% | growth inhibition ([12]; at 11.0 µM): 8% | growth inhibition ([12]; at 33.0 µM): 91% (active) | growth inhibition ([12]; at 100.0 µM): 99% (active) | growth inhibition ([13]; at 1.2 µM): -1% | growth inhibition ([13]; at 3.7 µM): 3% | growth inhibition ([13]; at 11.0 µM): 23% | growth inhibition ([13]; at 33.0 µM): 98% (active) | growth inhibition ([13]; at 100.0 µM): 99% (active) | growth inhibition [14, 16]: 13% | growth inhibition [14, 17]: 99% (active) | growth inhibition ([14]; at 50.0 µM): 99.2% (active) | growth inhibition ([15]; at 1.2 µM): -3% | growth inhibition ([15]; at 3.7 µM): 4% | growth inhibition ([15]; at 11.0 µM): 20% | growth inhibition ([15]; at 33.0 µM): 94% (active) | growth inhibition ([15]; at 100.0 µM): 99% (active)

N#CN1C2CCC1CC(=O)C2
growth inhibition ([1]; at 1.2 µM): -12% | growth inhibition ([1]; at 3.7 µM): -32% | growth inhibition ([1]; at 11.0 µM): -21% | growth inhibition ([1]; at 33.0 µM): -18% | growth inhibition ([1]; at 100.0 µM): -21% | growth inhibition ([2]; at 1.2 µM): -25% | growth inhibition ([2]; at 3.7 µM): -35% | growth inhibition ([2]; at 11.0 µM): -27% | growth inhibition ([2]; at 33.0 µM): -43% | growth inhibition ([2]; at 100.0 µM): -33% | growth inhibition ([3]; at 1.2 µM): -8% | growth inhibition ([3]; at 3.7 µM): -10% | growth inhibition ([3]; at 11.0 µM): -13% | growth inhibition ([3]; at 33.0 µM): -11% | growth inhibition ([3]; at 100.0 µM): -8% | growth inhibition ([4]; at 1.2 µM): 3% | growth inhibition ([4]; at 3.7 µM): 1% | growth inhibition [4, 16]: 66% | growth inhibition ([4]; at 11.0 µM): -34% | growth inhibition ([4]; at 33.0 µM): -40% | growth inhibition [4, 17]: 99% (active) | growth inhibition ([4]; at 50.0 µM): 66% | growth inhibition ([4]; at 100.0 µM): -24% | growth inhibition ([5]; at 1.2 µM): -27% | growth inhibition ([5]; at 3.7 µM): -36% | growth inhibition [5, 16]: 63% | growth inhibition ([5]; at 11.0 µM): -54% | growth inhibition ([5]; at 33.0 µM): -24% | growth inhibition [5, 17]: 84% (active) | growth inhibition ([5]; at 50.0 µM): 43.6% | growth inhibition ([5]; at 100.0 µM): -36% | growth inhibition ([6]; at 1.2 µM): -26% | growth inhibition ([6]; at 3.7 µM): -23% | growth inhibition ([6]; at 11.0 µM): -13% | growth inhibition ([6]; at 33.0 µM): -2% | growth inhibition ([6]; at 100.0 µM): 8% | growth inhibition [7, 16]: -5% | growth inhibition [7, 17]: -5% | growth inhibition ([7]; at 50.0 µM): 77.4% (active) | growth inhibition ([8]; at 1.2 µM): 12% | growth inhibition ([8]; at 3.7 µM): 7% | growth inhibition ([8]; at 11.0 µM): -28% | growth inhibition ([8]; at 33.0 µM): -27% | growth inhibition ([8]; at 100.0 µM): -11% | growth inhibition [9, 16]: 50% | growth inhibition [9, 17]: 34% | growth inhibition ([9]; at 50.0 µM): 74.8% (active) | growth inhibition ([10]; at 1.2 µM): 14% | growth inhibition ([10]; at 3.7 µM): 23% | growth inhibition [10, 16]: 39% | growth inhibition ([10]; at 11.0 µM): 15% | growth inhibition ([10]; at 33.0 µM): 27% | growth inhibition [10, 17]: 12% | growth inhibition ([10]; at 50.0 µM): 57.3% | growth inhibition ([10]; at 100.0 µM): 31% | growth inhibition ([11]; at 1.2 µM): -18% | growth inhibition ([11]; at 3.7 µM): -16% | growth inhibition ([11]; at 11.0 µM): -19% | growth inhibition ([11]; at 33.0 µM): -22% | growth inhibition ([11]; at 100.0 µM): -25%
